Laboratory results published in ChEMBL document CHEMBL2218924, “A broad activity screen in support of a chemogenomic map for kinase signalling research and drug discovery” (Biochem J, 2013).

What was measured:
[1] = target: Death-associated protein kinase 1 (Homo sapiens) (UniProt P53355); conditions: at 10 µM
[2] = target: Death-associated protein kinase 2 (Homo sapiens) (UniProt Q9UIK4); conditions: at 1 µM
[3] = target: Death-associated protein kinase 2 (Homo sapiens) (UniProt Q9UIK4); conditions: at 10 µM
[4] = target: T1, Serine/threonine-protein kinase DCLK2 (Homo sapiens) (UniProt Q8N568); conditions: at 1 µM
T1 sequence (whole entry): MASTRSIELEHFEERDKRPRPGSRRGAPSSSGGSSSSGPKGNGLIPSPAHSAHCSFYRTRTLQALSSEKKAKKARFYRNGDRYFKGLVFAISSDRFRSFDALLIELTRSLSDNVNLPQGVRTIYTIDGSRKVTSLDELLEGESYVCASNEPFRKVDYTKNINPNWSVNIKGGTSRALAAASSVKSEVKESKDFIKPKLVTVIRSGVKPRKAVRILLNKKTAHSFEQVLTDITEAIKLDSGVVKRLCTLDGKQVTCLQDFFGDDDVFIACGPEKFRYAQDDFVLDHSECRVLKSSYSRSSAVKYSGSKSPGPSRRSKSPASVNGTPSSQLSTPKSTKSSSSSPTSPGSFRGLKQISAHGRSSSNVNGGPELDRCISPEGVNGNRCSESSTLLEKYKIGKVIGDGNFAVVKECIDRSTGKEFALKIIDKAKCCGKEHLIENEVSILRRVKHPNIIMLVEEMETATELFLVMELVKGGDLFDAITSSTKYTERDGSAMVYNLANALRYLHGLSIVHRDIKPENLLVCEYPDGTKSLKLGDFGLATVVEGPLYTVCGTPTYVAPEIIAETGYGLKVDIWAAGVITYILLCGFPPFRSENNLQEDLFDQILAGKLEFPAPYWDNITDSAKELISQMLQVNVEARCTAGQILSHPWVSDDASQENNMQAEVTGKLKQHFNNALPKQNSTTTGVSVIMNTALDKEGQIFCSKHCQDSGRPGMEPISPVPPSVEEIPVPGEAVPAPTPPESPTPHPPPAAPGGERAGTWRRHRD

[5] = target: T1, Serine/threonine-protein kinase DCLK2 (Homo sapiens); conditions: at 10 µM
[6] = target: T2, Discoidin domain-containing receptor 2 (Homo sapiens) (UniProt Q16832); conditions: at 1 µM
T2 sequence (whole entry): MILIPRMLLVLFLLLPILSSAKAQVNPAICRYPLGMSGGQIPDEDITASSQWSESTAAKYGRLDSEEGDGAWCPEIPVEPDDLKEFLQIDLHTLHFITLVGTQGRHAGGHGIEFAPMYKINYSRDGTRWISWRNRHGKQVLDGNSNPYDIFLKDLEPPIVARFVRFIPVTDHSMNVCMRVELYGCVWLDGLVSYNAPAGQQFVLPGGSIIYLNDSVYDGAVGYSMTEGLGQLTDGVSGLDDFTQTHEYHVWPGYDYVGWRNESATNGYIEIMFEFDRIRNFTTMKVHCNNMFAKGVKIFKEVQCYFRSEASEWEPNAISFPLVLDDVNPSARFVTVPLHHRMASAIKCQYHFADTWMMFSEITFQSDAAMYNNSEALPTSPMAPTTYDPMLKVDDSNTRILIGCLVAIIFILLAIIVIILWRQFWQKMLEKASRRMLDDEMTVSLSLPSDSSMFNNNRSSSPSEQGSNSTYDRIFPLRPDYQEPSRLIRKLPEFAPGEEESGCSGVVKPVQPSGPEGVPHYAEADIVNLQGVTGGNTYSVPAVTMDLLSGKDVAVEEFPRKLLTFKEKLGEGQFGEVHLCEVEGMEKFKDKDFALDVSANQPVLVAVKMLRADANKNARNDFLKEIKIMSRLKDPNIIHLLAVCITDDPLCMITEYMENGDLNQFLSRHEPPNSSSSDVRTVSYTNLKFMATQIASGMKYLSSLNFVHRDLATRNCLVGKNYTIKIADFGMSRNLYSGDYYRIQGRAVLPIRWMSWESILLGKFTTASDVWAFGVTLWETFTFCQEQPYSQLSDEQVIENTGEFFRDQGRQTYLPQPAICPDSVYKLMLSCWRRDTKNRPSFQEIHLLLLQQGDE

[7] = target: T2, Discoidin domain-containing receptor 2 (Homo sapiens); conditions: at 10 µM
[8] = target: T3, Myotonin-protein kinase (Homo sapiens) (UniProt Q09013); conditions: at 1 µM
T3 sequence (whole entry): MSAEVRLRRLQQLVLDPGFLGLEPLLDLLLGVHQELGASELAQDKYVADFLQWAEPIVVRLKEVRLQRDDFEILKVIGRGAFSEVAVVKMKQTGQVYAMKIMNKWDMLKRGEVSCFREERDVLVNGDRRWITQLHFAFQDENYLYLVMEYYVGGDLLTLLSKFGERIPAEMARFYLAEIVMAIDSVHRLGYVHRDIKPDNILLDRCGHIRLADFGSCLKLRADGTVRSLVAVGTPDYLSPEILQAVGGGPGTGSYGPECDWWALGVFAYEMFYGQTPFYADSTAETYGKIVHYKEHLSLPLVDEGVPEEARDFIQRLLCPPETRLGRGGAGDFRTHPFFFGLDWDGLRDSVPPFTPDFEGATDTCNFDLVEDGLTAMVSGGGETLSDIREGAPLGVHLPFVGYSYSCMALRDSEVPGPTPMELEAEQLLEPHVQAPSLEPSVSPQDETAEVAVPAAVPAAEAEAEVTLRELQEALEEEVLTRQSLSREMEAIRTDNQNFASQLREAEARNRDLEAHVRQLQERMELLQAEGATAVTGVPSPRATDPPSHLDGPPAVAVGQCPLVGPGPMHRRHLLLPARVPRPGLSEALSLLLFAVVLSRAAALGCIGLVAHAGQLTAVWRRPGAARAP

[9] = target: T3, Myotonin-protein kinase (Homo sapiens); conditions: at 10 µM
[10] = target: T4, Serine/threonine-protein kinase 17A (Homo sapiens) (UniProt Q9UEE5); conditions: at 1 µM
T4 sequence (whole entry): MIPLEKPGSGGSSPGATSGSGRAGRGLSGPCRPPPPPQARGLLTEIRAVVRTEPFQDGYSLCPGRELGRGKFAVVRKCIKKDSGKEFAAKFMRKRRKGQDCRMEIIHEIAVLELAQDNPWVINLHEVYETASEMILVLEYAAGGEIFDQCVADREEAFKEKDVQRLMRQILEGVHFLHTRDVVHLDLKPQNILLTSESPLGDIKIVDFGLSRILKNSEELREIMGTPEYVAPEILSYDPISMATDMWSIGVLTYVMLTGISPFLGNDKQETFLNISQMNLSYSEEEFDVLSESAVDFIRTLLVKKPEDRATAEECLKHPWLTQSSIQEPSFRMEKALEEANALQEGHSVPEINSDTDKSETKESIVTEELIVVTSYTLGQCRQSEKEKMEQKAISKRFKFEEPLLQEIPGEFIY

[11] = target: T4, Serine/threonine-protein kinase 17A (Homo sapiens); conditions: at 10 µM
[12] = target: T5, Dual specificity tyrosine-phosphorylation-regulated kinase 2 (Homo sapiens) (UniProt Q92630); conditions: at 1 µM
T5 sequence (whole entry): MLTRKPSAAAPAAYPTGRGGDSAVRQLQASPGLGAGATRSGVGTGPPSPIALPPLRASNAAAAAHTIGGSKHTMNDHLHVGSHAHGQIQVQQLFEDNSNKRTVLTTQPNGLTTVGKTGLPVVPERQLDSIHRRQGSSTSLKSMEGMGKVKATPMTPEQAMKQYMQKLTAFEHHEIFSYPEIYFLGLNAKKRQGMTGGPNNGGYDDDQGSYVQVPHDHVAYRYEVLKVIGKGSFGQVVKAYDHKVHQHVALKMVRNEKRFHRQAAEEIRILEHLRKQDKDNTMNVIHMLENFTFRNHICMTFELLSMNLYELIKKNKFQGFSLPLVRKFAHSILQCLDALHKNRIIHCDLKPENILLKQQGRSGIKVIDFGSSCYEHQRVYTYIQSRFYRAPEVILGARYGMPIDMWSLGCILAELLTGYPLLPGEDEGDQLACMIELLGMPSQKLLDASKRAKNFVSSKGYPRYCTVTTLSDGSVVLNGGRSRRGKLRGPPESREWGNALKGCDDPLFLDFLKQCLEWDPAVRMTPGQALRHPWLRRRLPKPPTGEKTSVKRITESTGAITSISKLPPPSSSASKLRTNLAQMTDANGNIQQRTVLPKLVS

[13] = target: T5, Dual specificity tyrosine-phosphorylation-regulated kinase 2 (Homo sapiens); conditions: at 10 µM
[14] = target: Epidermal growth factor receptor (Homo sapiens) (UniProt P00533); conditions: at 1 µM
Epidermal growth factor receptor (Homo sapiens), sequence (P00533 whole entry): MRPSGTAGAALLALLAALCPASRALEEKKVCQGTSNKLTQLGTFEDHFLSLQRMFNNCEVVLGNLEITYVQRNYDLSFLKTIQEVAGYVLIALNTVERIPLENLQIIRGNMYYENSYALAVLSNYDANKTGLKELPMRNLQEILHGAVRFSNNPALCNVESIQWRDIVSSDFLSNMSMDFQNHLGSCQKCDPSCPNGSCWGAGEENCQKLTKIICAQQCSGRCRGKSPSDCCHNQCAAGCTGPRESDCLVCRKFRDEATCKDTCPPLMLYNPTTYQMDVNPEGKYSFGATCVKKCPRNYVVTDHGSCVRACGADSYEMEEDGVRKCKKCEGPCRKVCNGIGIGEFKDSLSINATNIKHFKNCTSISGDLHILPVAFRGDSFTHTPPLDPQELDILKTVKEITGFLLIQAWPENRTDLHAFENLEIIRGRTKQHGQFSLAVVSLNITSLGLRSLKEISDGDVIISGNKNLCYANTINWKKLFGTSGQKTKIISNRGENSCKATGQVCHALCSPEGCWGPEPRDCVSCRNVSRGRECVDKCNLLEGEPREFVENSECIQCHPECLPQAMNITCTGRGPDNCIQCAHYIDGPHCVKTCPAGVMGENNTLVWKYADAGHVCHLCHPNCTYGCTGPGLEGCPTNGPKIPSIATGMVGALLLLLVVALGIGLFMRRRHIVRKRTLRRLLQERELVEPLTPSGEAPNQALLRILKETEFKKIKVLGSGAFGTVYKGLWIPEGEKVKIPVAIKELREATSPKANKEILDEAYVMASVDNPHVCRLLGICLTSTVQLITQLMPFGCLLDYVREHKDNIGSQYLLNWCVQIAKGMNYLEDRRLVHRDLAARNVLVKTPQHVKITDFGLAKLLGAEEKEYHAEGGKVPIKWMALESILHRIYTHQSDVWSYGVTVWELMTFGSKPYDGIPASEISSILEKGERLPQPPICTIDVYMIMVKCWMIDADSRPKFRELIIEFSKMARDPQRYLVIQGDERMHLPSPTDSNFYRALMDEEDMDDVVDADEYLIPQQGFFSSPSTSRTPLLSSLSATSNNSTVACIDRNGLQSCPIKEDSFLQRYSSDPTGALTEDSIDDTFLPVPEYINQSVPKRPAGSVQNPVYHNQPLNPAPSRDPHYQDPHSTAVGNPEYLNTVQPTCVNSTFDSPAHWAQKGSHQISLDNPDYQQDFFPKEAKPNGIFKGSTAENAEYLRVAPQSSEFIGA

[15] = target: Epidermal growth factor receptor (Homo sapiens) (UniProt P00533); conditions: at 10 µM
[16] = target: T6, Ephrin type-A receptor 1 (Homo sapiens) (UniProt P21709); conditions: at 1 µM
T6 sequence (whole entry): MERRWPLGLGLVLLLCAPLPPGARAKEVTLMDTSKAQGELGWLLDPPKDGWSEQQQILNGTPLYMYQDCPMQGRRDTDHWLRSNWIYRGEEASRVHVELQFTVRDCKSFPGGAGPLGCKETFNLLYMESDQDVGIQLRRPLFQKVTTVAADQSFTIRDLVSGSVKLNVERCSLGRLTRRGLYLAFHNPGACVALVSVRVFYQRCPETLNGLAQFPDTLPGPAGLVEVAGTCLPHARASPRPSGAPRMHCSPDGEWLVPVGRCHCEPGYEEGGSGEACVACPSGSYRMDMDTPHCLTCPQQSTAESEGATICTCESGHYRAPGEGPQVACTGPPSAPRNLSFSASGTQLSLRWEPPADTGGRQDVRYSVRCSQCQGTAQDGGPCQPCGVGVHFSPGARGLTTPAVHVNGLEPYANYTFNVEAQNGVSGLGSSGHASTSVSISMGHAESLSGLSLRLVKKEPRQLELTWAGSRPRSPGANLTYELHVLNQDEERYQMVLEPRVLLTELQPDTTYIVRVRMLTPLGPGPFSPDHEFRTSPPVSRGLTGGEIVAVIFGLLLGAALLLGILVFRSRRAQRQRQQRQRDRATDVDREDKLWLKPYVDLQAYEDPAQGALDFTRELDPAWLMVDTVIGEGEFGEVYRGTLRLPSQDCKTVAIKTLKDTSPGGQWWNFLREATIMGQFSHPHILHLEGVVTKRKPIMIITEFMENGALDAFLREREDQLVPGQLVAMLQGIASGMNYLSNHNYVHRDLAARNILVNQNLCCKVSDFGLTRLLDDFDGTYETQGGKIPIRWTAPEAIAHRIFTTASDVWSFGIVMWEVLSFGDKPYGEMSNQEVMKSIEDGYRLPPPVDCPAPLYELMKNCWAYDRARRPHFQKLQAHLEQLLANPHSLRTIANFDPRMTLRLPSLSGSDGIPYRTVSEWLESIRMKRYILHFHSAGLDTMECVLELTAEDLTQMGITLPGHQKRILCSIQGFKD

[17] = target: T6, Ephrin type-A receptor 1 (Homo sapiens); conditions: at 10 µM
[18] = target: Ephrin type-A receptor 2 (Homo sapiens) (UniProt P29317); conditions: at 1 µM
Ephrin type-A receptor 2 (Homo sapiens), sequence (P29317 whole entry): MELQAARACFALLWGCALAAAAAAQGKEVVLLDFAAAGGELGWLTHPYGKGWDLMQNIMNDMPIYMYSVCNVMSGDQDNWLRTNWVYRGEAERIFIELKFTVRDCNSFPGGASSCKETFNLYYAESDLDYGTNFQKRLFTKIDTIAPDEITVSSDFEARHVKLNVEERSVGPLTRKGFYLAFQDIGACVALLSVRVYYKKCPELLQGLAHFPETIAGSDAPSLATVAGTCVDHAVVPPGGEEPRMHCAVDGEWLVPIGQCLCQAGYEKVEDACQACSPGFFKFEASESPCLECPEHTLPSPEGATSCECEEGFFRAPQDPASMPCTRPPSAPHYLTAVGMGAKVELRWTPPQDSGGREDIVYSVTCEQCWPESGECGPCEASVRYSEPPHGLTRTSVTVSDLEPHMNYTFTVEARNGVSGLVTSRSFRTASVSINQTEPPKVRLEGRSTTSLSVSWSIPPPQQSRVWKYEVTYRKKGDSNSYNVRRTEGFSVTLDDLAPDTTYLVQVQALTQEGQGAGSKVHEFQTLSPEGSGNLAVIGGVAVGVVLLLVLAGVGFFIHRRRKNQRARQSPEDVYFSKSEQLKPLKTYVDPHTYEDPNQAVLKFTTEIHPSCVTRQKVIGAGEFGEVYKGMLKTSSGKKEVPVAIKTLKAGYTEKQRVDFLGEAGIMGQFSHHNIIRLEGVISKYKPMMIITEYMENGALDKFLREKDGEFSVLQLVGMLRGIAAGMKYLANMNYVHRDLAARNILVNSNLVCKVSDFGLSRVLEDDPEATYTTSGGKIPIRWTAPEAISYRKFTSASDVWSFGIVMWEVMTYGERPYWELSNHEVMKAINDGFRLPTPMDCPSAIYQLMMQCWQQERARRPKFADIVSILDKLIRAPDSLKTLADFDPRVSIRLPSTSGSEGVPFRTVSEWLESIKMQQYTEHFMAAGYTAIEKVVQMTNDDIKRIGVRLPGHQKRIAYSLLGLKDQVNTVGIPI

[19] = target: Ephrin type-A receptor 2 (Homo sapiens) (UniProt P29317); conditions: at 10 µM
[20] = target: T7, Ephrin type-A receptor 3 (Homo sapiens) (UniProt P29320); conditions: at 1 µM
T7 sequence (whole entry): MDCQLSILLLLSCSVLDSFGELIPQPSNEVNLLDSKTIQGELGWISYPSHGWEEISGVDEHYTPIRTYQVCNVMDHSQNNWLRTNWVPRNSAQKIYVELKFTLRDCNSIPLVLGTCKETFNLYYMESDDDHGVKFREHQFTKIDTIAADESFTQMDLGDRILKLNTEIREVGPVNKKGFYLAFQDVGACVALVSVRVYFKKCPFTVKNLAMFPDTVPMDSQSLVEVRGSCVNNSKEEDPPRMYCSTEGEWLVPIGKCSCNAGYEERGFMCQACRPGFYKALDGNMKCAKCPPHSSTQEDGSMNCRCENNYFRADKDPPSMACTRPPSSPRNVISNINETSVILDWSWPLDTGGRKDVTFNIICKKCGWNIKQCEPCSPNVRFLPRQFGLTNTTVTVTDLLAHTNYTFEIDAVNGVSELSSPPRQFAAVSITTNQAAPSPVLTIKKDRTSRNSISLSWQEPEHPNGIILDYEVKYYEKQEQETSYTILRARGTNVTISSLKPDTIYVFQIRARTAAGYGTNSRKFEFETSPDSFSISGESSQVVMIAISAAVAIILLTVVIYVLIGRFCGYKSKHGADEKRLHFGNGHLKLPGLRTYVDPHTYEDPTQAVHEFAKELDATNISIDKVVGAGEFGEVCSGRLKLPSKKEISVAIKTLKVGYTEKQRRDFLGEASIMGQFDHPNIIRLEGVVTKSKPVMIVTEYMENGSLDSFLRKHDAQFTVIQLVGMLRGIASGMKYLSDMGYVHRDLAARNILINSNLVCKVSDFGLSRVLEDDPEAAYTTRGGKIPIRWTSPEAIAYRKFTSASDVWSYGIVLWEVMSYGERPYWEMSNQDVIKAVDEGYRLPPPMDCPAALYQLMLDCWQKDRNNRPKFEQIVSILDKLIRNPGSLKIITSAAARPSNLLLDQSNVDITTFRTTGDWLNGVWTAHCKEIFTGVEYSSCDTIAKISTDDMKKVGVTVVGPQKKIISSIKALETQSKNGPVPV

Death-associated protein kinase 2 (Homo sapiens), sequence (Q9UIK4 whole entry, looked up): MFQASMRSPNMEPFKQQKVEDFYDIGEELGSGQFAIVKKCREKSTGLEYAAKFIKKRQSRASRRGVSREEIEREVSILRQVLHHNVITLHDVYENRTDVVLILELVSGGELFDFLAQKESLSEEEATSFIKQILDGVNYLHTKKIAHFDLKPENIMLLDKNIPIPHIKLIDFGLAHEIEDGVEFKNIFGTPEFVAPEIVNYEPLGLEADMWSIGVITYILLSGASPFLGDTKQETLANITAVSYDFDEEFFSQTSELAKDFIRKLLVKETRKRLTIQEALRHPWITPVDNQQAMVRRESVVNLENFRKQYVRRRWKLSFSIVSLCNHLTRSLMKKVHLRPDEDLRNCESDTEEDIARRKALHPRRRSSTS
Death-associated protein kinase 1 (Homo sapiens), sequence (P53355 whole entry, looked up): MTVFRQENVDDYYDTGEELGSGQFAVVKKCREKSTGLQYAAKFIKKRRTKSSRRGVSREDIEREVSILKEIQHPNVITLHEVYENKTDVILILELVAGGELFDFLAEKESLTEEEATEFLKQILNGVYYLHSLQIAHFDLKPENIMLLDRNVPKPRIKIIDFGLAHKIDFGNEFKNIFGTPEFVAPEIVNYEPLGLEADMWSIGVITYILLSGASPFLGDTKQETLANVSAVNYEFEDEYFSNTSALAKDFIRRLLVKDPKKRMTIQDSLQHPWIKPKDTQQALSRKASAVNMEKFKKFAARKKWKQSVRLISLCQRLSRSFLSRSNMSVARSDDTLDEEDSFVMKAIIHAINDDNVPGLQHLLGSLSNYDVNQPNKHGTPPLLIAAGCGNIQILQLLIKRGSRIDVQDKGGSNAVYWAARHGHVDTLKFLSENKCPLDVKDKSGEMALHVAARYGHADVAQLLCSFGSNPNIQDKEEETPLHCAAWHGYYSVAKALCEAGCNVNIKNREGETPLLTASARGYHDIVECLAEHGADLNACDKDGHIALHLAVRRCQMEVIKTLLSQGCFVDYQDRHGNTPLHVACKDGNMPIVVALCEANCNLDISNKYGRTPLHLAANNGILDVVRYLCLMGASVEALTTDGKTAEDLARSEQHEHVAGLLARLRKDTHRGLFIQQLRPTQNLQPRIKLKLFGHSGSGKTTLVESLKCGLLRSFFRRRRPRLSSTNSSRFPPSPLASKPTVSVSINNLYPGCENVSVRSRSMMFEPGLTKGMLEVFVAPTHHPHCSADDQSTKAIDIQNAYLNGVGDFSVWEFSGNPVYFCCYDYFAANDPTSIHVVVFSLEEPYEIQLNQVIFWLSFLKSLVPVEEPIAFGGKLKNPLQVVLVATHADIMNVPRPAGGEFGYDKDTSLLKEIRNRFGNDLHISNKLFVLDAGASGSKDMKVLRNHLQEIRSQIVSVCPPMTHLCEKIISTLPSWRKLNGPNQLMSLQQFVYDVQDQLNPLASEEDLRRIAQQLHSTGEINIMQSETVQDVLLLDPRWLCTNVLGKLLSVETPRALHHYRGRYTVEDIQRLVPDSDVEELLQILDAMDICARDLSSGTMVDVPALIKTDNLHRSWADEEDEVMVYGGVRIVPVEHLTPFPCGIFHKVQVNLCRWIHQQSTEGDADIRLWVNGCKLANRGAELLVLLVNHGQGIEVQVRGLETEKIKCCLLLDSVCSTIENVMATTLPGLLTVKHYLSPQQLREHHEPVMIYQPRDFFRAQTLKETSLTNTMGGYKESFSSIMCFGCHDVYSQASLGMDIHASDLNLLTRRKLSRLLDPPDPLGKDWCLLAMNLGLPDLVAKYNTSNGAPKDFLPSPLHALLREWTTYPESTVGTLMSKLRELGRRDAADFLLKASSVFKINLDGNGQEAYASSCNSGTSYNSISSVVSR

Compound	residual activity [1] [%]	residual activity [2] [%]	residual activity [3] [%]	residual activity [4] [%]	residual activity [5] [%]	residual activity [6] [%]	residual activity [7] [%]	residual activity [8] [%]	residual activity [9] [%]	residual activity [10] [%]	residual activity [11] [%]	residual activity [12] [%]	residual activity [13] [%]	residual activity [14] [%]	residual activity [15] [%]	residual activity [16] [%]	residual activity [17] [%]	residual activity [18] [%]	residual activity [19] [%]	residual activity [20] [%]
COc1cc2ncnc(Nc3ccc(Oc4ccccc4)cc3)c2cc1OC	106	99	118	82	252	113	103	98	139	81	124	99	95	-1	-2	98	81	95	116	98
Cn1cc(/C=C2\C(=O)Nc3ccc(S(N)(=O)=O)cc32)c2ccccc21	85	92	94	97	77	94	99	80	120	22	3	102	99	–	–	89	107	100	72	50
CO[C@H]1[C@@H](OC)C[C@H](C)[C@@H](OC)C2=CC(=O)C=C(NC(=O)/C(C)=C/C=C/[C@H](OC)[C@@H](OC(N)=O)/C(C)=C/[C@@H]1C)C2=O	78	104	114	89	75	98	99	147	127	86	88	95	101	–	–	94	102	105	113	101
O=C(O)c1ccc2c3c1cccc3c(=O)n1c3ccccc3nc21	47	31	1	117	68	99	101	92	83	42	13	54	11	–	–	103	89	88	102	103
